Test results reported in PubChem BioAssay (NCI).
The panel holds about 83,000 compounds, 20% with a hit somewhere; the sample as a whole holds those more often.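 A percent growth of 40 corresponds to 60% growth inhibition; 0 means no net growth; -100 means all cells died. Active threshold: below 10.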 Values without a mark were called inactive. Active and inactive are the calls of the source.

Assays:
Test in all cases: NCI-60 one-dose screen, 48 h (100 = growth as untreated, 0 = no growth, -100 = all killed)
[1] = system: SK-MEL-2 melanoma; settings: 10 µM unless noted
[2] = system: EKVX NSCLC; settings: 10 µM unless noted
[3] = system: SN12C renal; settings: 10 µM unless noted
[4] = system: UO-31 renal; settings: 10 µM unless noted
[5] = system: TK-10 renal; settings: 10 µM unless noted
[6] = system: ACHN renal; settings: 10 µM unless noted
[7] = system: CAKI-1 renal; settings: 10 µM
[8] = system: A498 renal; settings: 10 µM unless noted
[9] = system: CCRF-CEM leukemia; settings: 10 µM unless noted
[10] = system: MOLT-4 leukemia; settings: 10 µM unless noted
[11] = system: SR leukemia; settings: 10 µM unless noted
[12] = system: RPMI-8226 leukemia; settings: 10 µM unless noted
[13] = system: OVCAR-8 ovarian; settings: 10 µM unless noted
[14] = system: OVCAR-5 ovarian; settings: 10 µM unless noted
[15] = system: OVCAR-4 ovarian; settings: 10 µM unless noted
[16] = system: SK-OV-3 ovarian; settings: 10 µM unless noted
[17] = system: IGROV1 ovarian; settings: 10 µM unless noted
[18] = system: OVCAR-3 ovarian; settings: 10 µM unless noted
[19] = system: HS 578T breast; settings: 10 µM unless noted
[20] = system: NCI/ADR-RES ovarian; settings: 10 µM unless noted

Structure (SMILES)	growth [1]	growth [2] [%]	growth [3]	growth [4]	growth [5]	growth [6]	growth [7]	growth [8]	growth [9]	growth [10]	growth [11]	growth [12]	growth [13]	growth [14]	growth [15]	growth [16]	growth [17]	growth [18]	growth [19]	growth [20]
O=C(CSc1ccc(-c2nc3ccccc3[nH]2)cn1)N1CCN(c2ccccc2F)CC1	88.4%	53.6	90.4%	70.9%	86.5%	93.2%	49.1%	77%	28.2%	14.6%	52.5%	50.2%	37.4%	107%	24.2%	95.4%	80.7%	50.7%	89.4%	29%
Nc1ccc(-c2nnc(SCc3ccc(O)c4ncccc34)n2-c2ccccc2)cc1	12.4%	30	5.29% (active)	4.44% (active)	25.3%	12.4%	12.9%	15.8%	20.7%	29.5%	36.5%	11.6%	12.5%	34.4%	12.4%	8.19% (active)	14.3%	19.2%	5.08% (active)	45.2%
COc1ccccc1N1CCN(C2=NN=C(c3cccc(Cl)c3)c3ccccc3C2)CC1	0.738% (active)	40.9	21.2%	24%	27.8%	28.5%	29.7%	-16.6% (active)	10.1%	17.6%	-15.3% (active)	9.68% (active)	13%	40.4%	38.6%	13.7%	21.4%	-31.2% (active)	18.9%	10.7%
CCCCCCCCNC(=O)c1ccc(Cn2c(CCCC)nc3c(N)nc4ccccc4c32)cc1	95.4%	62.8	-77.3% (active)	11.8%	78.8%	26.6%	-1.97% (active)	68%	-1.62% (active)	-7.07% (active)	8.69% (active)	-38% (active)	-10.9% (active)	75.5%	-54.3% (active)	76.1%	-37.8% (active)	69.5%	87.4%	-62.2% (active)
O=C1C[C@@H](c2ccccc2)Oc2c(Cc3ccccc3O)c(O)c(Cc3cc(Cc4cc(Cc5ccccc5O)ccc4O)ccc3O)c(O)c21	110%	93.2	100%	66.6%	147%	94.4%	75.5%	98.3%	91.5%	76.3%	99.5%	88%	97.2%	107%	99.6%	103%	82.6%	96.4%	85.4%	106%
CNC(=O)c1cc(N2CCc3cc(NC(=O)Nc4ccc(Cl)c(Cl)c4)ccc32)ccn1	84.3%	85.3	86.1%	89.1%	99.3%	80.1%	82.2%	89.1%	86.5%	67.7%	64.4%	57.1%	90%	96.8%	86.4%	88.8%	94%	105%	62%	93%
O=C(/C=C/c1cccc(O)c1)c1ccc(O)cc1	107%	98.4	65.6%	72.6%	98.3%	75.1%	65.3%	114%	37%	91.7%	13%	18.7%	83.7%	91.4%	96.2%	112%	80.2%	14.3%	101%	71.4%
NS(=O)(=O)Oc1ccc2nc(Nc3ccc(F)c(F)c3)ccc2c1	116%	93.4	88%	73.3%	118%	85.8%	76.7%	74.5%	67.8%	67%	60.5%	86.7%	96.1%	91.6%	88.9%	111%	94.4%	–	104%	94.6%
O=C(NCCCCCCNC(=O)c1c2c(nc3ccccc13)-c1cccnc1SC2)c1c2c(nc3ccccc13)-c1cccnc1SC2	5.25% (active)	49.1	73.8%	38.8%	145%	65.8%	61.5%	76.5%	93.6%	88.1%	89.7%	58.9%	78.2%	57.9%	79.6%	85.7%	43.7%	–	83.2%	77.2%
C/C=C/C=C1\C[C@H]2CO[C@H](O2)C1=O	100%	103	100%	88.2%	108%	103%	98%	103%	78.9%	90.4%	53.1%	95.4%	99.7%	103%	101%	103%	97.7%	–	107%	98.1%
CCOC(=O)c1c(NC(=O)c2cccc(C(F)(F)F)c2)sc2c(CN3CCN(C)CC3)c(O)ccc12	94.7%	70.4	-83.7% (active)	-95% (active)	-52.7% (active)	-98.8% (active)	-73.9% (active)	77.5%	-23.8% (active)	-27.8% (active)	23.5%	-28.8% (active)	-35.2% (active)	-77.9% (active)	26.8%	97.3%	-86.1% (active)	65.6%	76.3%	-38.2% (active)
Cc1ccc(NC(=O)c2cccc(CN3CCN(C)CC3)c2)cc1Oc1ccc(-c2[nH]nc3ncnc(N)c23)cc1	73.8%	97.5	80%	93.3%	93.5%	92.6%	59.3%	89.2%	47%	0.353% (active)	6.56% (active)	48.7%	83.1%	80.8%	81.9%	78.8%	63.3%	79.6%	64.2%	101%
Cc1ccc(S(=O)(=O)N/N=C/c2cn(-c3ccc(F)cc3)nc2-c2ccc(S(C)(=O)=O)cc2)cc1	102%	96.6	99.8%	89.8%	103%	102%	98%	87.5%	103%	106%	107%	106%	102%	105%	101%	105%	99.7%	–	107%	106%
COc1ccc(Cn2cc3c(c2-c2ccccc2)CCCc2cnoc2-3)cc1[N+](=O)[O-]	60.4%	78.9	82.2%	55.5%	109%	87.1%	50.5%	66.8%	52.6%	47%	32.6%	59%	80.2%	93.4%	68.8%	74.8%	64%	–	64.3%	42.5%
CC(=O)Nc1ccc(C)c(Nc2cc(-c3ccc(-n4cccn4)cc3)[nH]n2)c1	3.79% (active)	74.7	60.9%	60.6%	89.6%	65.8%	47.2%	27.3%	26.1%	47.8%	19.2%	50.3%	80%	93.3%	82.1%	59.3%	47.6%	–	42.3%	87.7%
CN1C(=O)N(C)C2C1NN=c1s/c(=C\c3ccccn3)c(=O)n12 (centres undefined)	103%	99.4	98.8%	91.3%	104%	104%	100%	105%	101%	107%	114%	101%	101%	109%	105%	110%	102%	115%	104%	96.7%
